The source of these data is PubChem BioAssay (NCATS).

Inconclusive results are not listed. Activity calls are given as the source filed them. Unless noted, calls follow the shape of the dose curve; as a rule, active = well fitted curve in the direction sought with a large enough effect; inconclusive = small, poorly fitted or top-dose-only effect, or another doubt; inactive = no such curve, though single readings can be large; an effect the other way counts as inactive or inconclusive.

A short description of assay [1]: qHTS profiling for inhibitors of Plasmodium falciparum (3D7) proliferation (AID 743322; call rule not given here;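 also: infected erythrocytes exposed to compound for 72 h before lysis; 100% = DMSO vehicle wells and 0% = 0.29 µM artemisinin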). The following applies: P. falciparum 3D7 proliferation; at 28.7 µM (top of the series) unless noted. The essentials:
(§1)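 Parasite DNA was quantified by SYBR Green I fluorescence (ex 485, em 535 nm) after overnight lysis in saponin/Triton buffer at room temperature. Cultures at 0.3% parasitemia and 2.5% hematocrit were first exposed to compound for 72 h at 37 C; signals were normalised to artemisinin (0.29 uM) and vehicle wells.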

The nature of assay [2]: qHTS profiling for inhibitors of Plasmodium falciparum (DD2) proliferation (AID 743323; call rule not given here). The following applies: lower = more inhibition; at 28.7 µM (top of the series) unless noted. Put shortly:
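Parasite DNA quantified by SYBR Green fluorescence (ex 485, em 535 nm) after saponin/Triton lysis and overnight dark incubation. Cultures: 0.3% parasitemia, 2.5% hematocrit, 72 h, 37 C; data scaled between DMSO and 0.29 uM artemisinin.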

Assay [3] in a line: qHTS profiling for inhibitors of Plasmodium falciparum (HB3) proliferation (AID 743324).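 Also: 100% = DMSO vehicle wells and 0% = artemisinin-treated control wells.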 The following applies: Plasmodium falciparum HB3 blood-stage proliferation; at 28.7 µM (top of the series) unless noted. The essentials: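 SYBR Green fluorescence (485 ex/535 em) of lysed cultures, incubated overnight at room temperature in the dark, quantifies parasite DNA. Infected erythrocytes at 0.3% parasitemia and 2.5% hematocrit were exposed 72 h; values normalized to DMSO and 0.29 uM artemisinin controls.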

A short description of assay [4]: qHTS profiling of the MIPE4 collection as inhibitors of Plasmodium falciparum (3D7) proliferation (AID 743344; call rule not given here;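 also: scaled between DMSO vehicle wells and 0.29 µM artemisinin as full inhibition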). The following applies: P. falciparum 3D7 in erythrocytes, SYBR Green DNA fluorescence, 72 h; at 28.5 µM (top of the series) unless noted. The essentials:
as §1

Assay [5] is described as follows: qHTS profiling of the MIPE4 collection as inhibitors of Plasmodium falciparum (DD2) proliferation (AID 743345; call rule not given here). The following applies: P. falciparum Dd2 in erythrocytes, SYBR Green DNA, 72 h; at 28.5 µM (top of the series) unless noted. The essentials: as §1
The nature of assay [6]: qHTS profiling of the MIPE4 collection as inhibitors of Plasmodium falciparum (DD2) proliferation (Rep 2) (AID 743346; call rule not given here). The following applies: P. falciparum Dd2 in erythrocytes, SYBR Green DNA, 72 h; at 28.5 µM (top of the series) unless noted. Put shortly: as §1
The nature of assay [7]: qHTS profiling of the MIPE4 collection as inhibitors of Plasmodium falciparum (HB3) proliferation (AID 743347; call rule not given here;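 also: plate controls were DMSO vehicle wells for no effect and artemisinin wells for full effect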). The following applies: P. falciparum HB3 in erythrocytes, SYBR Green DNA, 72 h; at 28.5 µM (top of the series) unless noted. The essentials: as §1
The nature of assay [8]: Cell Proliferation Assay Versus the ED40515 IL2 Dependent ATL cell lines (AID 1053195; calls by dose curve). The following applies: ED40515 IL2-dependent ATL cells. The essentials: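 CellTiter-Glo luminescence (15 min, RT) measured viability after 48 hours at 37C; cells were ED40515 +IL2, 1000/well, in phenol red-free RPMI with 5% FBS. Controls: DMSO and 9.2 uM bortezomib.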
Assay [9] is described as follows: High-throughput drug toxicity screening in the BPDCN cell line Gen2.2 (AID 1224824; call rule not given here;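 also: cells exposed to compounds for 48 h before reading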). The following applies: Gen2.2 BPDCN cells; at 45.8 µM (top of the series) unless noted. The essentials:
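CellTiter-Glo luminescence after 48 h compound exposure of Gen2.2 cells; percent activity set with DMSO as 100% and bortezomib (9.2 uM final) as 0%. Cells seeded at 500 per well, RPMI + 10% FBS, 37 °C.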

Assay [10] is described as follows: High-throughput drug toxicity screening in the BPDCN cell line Cal-1 (AID 1224825; call rule not given here). The following applies: Cal-1 BPDCN cell viability, qHTS; at 45.8 µM (top of the series) unless noted. Put shortly:
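Percent activity derived from CellTiter-Glo luminescence, scaling DMSO to 100% and 9.2 uM final bortezomib to 0%. BPDCN Cal-1 cells (500/well, RPMI plus 10% FBS) incubated with compounds 48 hours at 37C before reading.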

Assay [11] is described as follows: qHTS assay for measurement of the activity of small molecule inhibitors on Zika virus induced Caspase-3 activity in human iPSC derived neural progenitor cells (hNPCs) (AID 1224857). Also: % of control where 0% means no effect; nearly all actives have a fitted effect of over 65% in size. The essentials:
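In medium with heparin 2 ug/ml and cyclopamine 2 uM, hNPCs (350 cells/well) received compound for one hour and then Zika virus at 2 FFU/cell; caspase activity was measured by Caspase-Glo 3/7 luminescence 6 h post-infection.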

A short description of assay [12]: qHTS assay for measurement of the activity of small molecule inhibitors on Zika virus induced Caspase-3 activity in human astrocytoma cells (AID 1224859).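 Also: plate controls were ZIKV-infected untreated cells for no effect and uninfected cells for full effect.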 Put shortly:
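A cell-based luminescent caspase-3/7 assay used SNB-19 cells infected with ZIKV (2 FFU/cell) for 6 h following 1 h compound pretreatment.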

Assay [13] in a line: qHTS Screen of the MIPE 4.0 Collection Against Ewings Sarcoma (RDES) (AID 1259252). Also: nearly all actives have a fitted effect of over 35% in size. Also: potency is read from the fitted curve at half-maximal effect. The essentials:
(§2)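 Cells plated in serum-containing RPMI (5% FBS) and treated with compound dilutions for 48 h. Readout luminescent viability; normalization relied on vehicle (no inhibition) and media-only columns (full inhibition).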

Assay [14] in a line: qHTS Screen of the MIPE 4.0 Collection Against Ewings Sarcoma (TC71) (AID 1259253). Also: nearly all actives have a fitted effect of over 40% in size. Also: potency is read from the fitted curve at half-maximal effect. The essentials: as §2
Assay [15] can be described thus: qHTS Screen of the MIPE 4.0 Collection Against Ewings Sarcoma (EW8) (AID 1259255). Also: potency is read from the fitted curve at half-maximal effect; nearly all actives have a fitted effect of over 35% in size. Put shortly:
as §2

Assay [16] can be described thus: qHTS Screen of the MIPE 4.0 Collection Against Ewings Sarcoma (TC32) (AID 1259256). Also: nearly all actives have a fitted effect of over 45% in size. Also: potency is read from the fitted curve at half-maximal effect. The essentials:
as §2

A short description of assay [17]: Identifying Small Molecule Inhibitors of Pancreatic Cancer Stem Cells (A2780, Spheroid) (AID 1259357).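 Also: spheroids pre-formed over 14 days in stem cell medium on hydrogel; compound exposure lasted 48 h before the ATP luminescence read; 100% = DMSO treated cells and 0% = wells without cells.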 The following applies: Potency: A2780 spheroid viability. The essentials: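 Spheroids grown 14 days in stem cell media on hydrogel-coated nonadherent plates; 2D lines seeded directly. Compounds added after 4 h attachment, 48 h at 37C, 5% CO2; CellTiter-Glo luminescence normalized to DMSO (no inhibition) and no-cell wells (full inhibition).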

In assay [1], `CCOc1cc(N2CCC(O)CC2)ccc1Nc1ncc2c(n1)N(C)c1ccccc1C(=O)N2C` displayed a remaining parasite growth % (stronger effect = lower value) of 6.85%. Also, the activity, percent of control in assay [2] amounted to 1.46%. For the same molecule, the remaining proliferation (% of control), lower = more inhibition in assay [3] was -0.346%. The molecule also had a parasite growth, % of DMSO control in [4] of 4.46%. Further, in assay [5], the parasite growth remaining, % of DMSO control (lower = more inhibition) was 7.18%. In [6], this molecule came in with a parasite growth, % of control (lower = inhibition) of 5.98%. Also, in assay [7], the growth, % of control was 5.43%. Further, the Potency in assay [8] is 11.8 µM (active); in [13] it was 20.9 µM (active); in assay [14] it was 16.6 µM (active); in assay [15] it was 23.5 µM (active); in assay [16], 16.6 µM (active). In addition, in [9], the cell viability, % of control (lower = more cytotoxic) came out at 6.39%. The molecule also returned a viability (% of control) in assay [10] of 2.19%. For the same molecule, the Potency entry in assay [11] and in assay [12] was “inactive” throughout.

In assay [1], `CC(C)(Sc1ccc(CCN(CCCCC2CCCCC2)C(=O)NC2CCCCC2)cc1)C(=O)O` registered a remaining parasite growth % (stronger effect = lower value) of 98.9%. Moreover, the remaining proliferation (% of control), lower = more inhibition in assay [3] was found to be 92.7%. This molecule also yielded a parasite growth, % of DMSO control in assay [4] of 65.2%. For the same molecule, the parasite growth remaining, % of DMSO control (lower = more inhibition) in assay [5] came to 91.6%. Moreover, in assay [6], the parasite growth, % of control (lower = inhibition) turned out to be 51.8%. Moreover, the Potency in assay [8] was 18.7 µM (active); in assay [13], 14.8 µM (active); in assay [15], 4.69 µM (active); in [16], 18.7 µM (active). The cell viability, % of control (lower = more cytotoxic) in assay [9] turned out to be 75.1%. Moreover, the viability (% of control) in [10] amounted to 7.76%. In addition, the Potency entry in [11], in assay [12] and in assay [14] was “inactive” in each case.

For `COc1ccc(COc2cc3oc(=O)c4cc(C(C)O)ccc4c3cc2OC)cc1` (centres undefined), in [1], the remaining parasite growth % (stronger effect = lower value) stood at 75.7%. Further, the activity, percent of control in [2] is 22%. Further, in [3], the remaining proliferation (% of control), lower = more inhibition is 74.7%. The molecule further registered a parasite growth, % of DMSO control in assay [4] of 39.5%. In assay [5], this molecule registered a parasite growth remaining, % of DMSO control (lower = more inhibition) of 77.1%. Besides, the parasite growth, % of control (lower = inhibition) in assay [6] worked out at 27.3%. The Potency was 18.7 µM (active) in [8]; 13.2 µM (active) in assay [13]; 23.5 µM (active) in assay [14]; 20.9 µM (active) in assay [15]; 20.9 µM (active) in assay [16]. In assay [9], the cell viability, % of control (lower = more cytotoxic) came to 14.7%. Further, the viability (% of control) in assay [10] was 33.4%. For the same molecule, the Potency entry in assay [11], in assay [12] and in assay [17] was “inactive” throughout.

As for `CC1(C)CNc2cc(NC(=O)c3cccnc3NCc3ccncc3)ccc21`, in assay [1], the remaining parasite growth % (stronger effect = lower value) was 70.1%. The molecule also yielded an activity, percent of control in assay [2] of 68.6%. Also, the remaining proliferation (% of control), lower = more inhibition in [3] amounted to 5.63%. In [4], this molecule returned a parasite growth, % of DMSO control of 53.8%. In [5], this molecule showed a parasite growth remaining, % of DMSO control (lower = more inhibition) of 86.3%. In addition, the parasite growth, % of control (lower = inhibition) in assay [6] came out at 42.2%. The growth, % of control in [7] worked out at 30.1%. Further, the Potency is 23.5 µM (active) in [8]; 1.05 µM (active) in [13]; 2.35 µM (active) in [14]; 23.5 µM (active) in assay [15]; 5.26 µM (active) in assay [16]. In addition, the cell viability, % of control (lower = more cytotoxic) in assay [9] came out at 230%. In [10], this molecule returned a viability (% of control) of 69.9%. For the same molecule, the Potency entry in assay [11] and in assay [12] was “inactive” each time.

`Cc1c(CN2CCN(C(=O)C(C)C)CC2)sc2c(N3CCOCC3)nc(-c3cnc(N)nc3)nc12`: the remaining parasite growth % (stronger effect = lower value) in assay [1] was 12.2%. This molecule also returned an activity, percent of control in assay [2] of 23.2%. For the same molecule, the remaining proliferation (% of control), lower = more inhibition in assay [3] came out at 8.2%. The molecule also returned a parasite growth, % of DMSO control in assay [4] of 12.5%. In [5], this molecule came in with a parasite growth remaining, % of DMSO control (lower = more inhibition) of 25.7%. In [6], the parasite growth, % of control (lower = inhibition) amounted to 14.5%. This molecule also returned a growth, % of control in assay [7] of 4.71%. The Potency is 1.66 µM (active) in assay [8]; 0.0833 µM (active) in assay [13]; 0.148 µM (active) in [14]; 0.105 µM (active) in assay [15]; 0.0662 µM (active) in [16]. In [9], the cell viability, % of control (lower = more cytotoxic) stood at 2.32%. This molecule also showed a viability (% of control) in assay [10] of 3.99%. Besides, the Potency entry in assay [11] and in [12] was “inactive” in each case.

In assay [1], `CC(=O)NC(C)c1ccc(Oc2ccc(OC(C)C)cc2)cc1` (centres undefined) displayed a remaining parasite growth % (stronger effect = lower value) of 69.9%. This molecule showed an activity, percent of control in assay [2] of 93.5%. In assay [3], the remaining proliferation (% of control), lower = more inhibition stood at 95.2%. In addition, the parasite growth, % of DMSO control in assay [4] is 23.1%. For the same molecule, the parasite growth remaining, % of DMSO control (lower = more inhibition) in assay [5] turned out to be 10.5%. The same molecule yielded a parasite growth, % of control (lower = inhibition) in assay [6] of 8.63%. This molecule had a growth, % of control in assay [7] of 20.1%. In addition, the Potency in assay [8] was 13.2 µM (active); in [14] it was 8.33 µM (active); in [15], 6.62 µM (active). Further, the cell viability, % of control (lower = more cytotoxic) in [9] came out at 281%. Also, the viability (% of control) in assay [10] is 98.5%. Further, the Potency entry in assay [11], in assay [12], in assay [13] and in assay [16] was “inactive” throughout.
